# Results: ChEMBL document CHEMBL3988442, “University of Dundee, Small-Polar-MMV Screening Library” (2021)
# In all, about 69,000 compounds went through this assay and about 1,000 (1.4%) showed an effect of 50% or more. This excerpt belongs to a sample that is enriched for strong results.
# System: Leishmania donovani
# Assay: Leishmania intramacrophage assay
# Assay type: functional, organism-based
# Design: scale not given: in the data most compounds retested in dose-response had high values
structure (smiles),measurement,setting,value
CC(C)CN1C(=O)CC[C@H]2CN(C(=O)Cn3ccccc3=O)CC[C@H]21,Percent Effect,"30.3 µM, […]",3.813%
CC(C)N1CCCC(C(=O)N2CCN(c3nsc4ccccc34)CC2)C1 (stereo not given),Percent Effect,"30.3 µM, […]",77.99%
NC(=O)N1CCCC(C(=O)N2CCN(c3nsc4ccccc34)CC2)C1 (stereo not given),Percent Effect,"30.3 µM, […]",34.33%
CCN1CC(C(=O)N2CCN(c3nsc4ccccc34)CC2)CCC1=O (stereo not given),Percent Effect,"30.3 µM, […]",22.5%
COc1c(C2CCCN2C(=O)CCNc2ncccn2)c(C)nn1C (stereo not given),Percent Effect,30 µM,5.312%
COc1ccc(CN(C(=O)C2CCCS2)c2ccncc2)cc1 (stereo not given),Percent Effect,"30.3 µM, […]",-1.322%
COc1ccc(Oc2ccc(C(F)(F)F)cn2)cc1CN1CCCC1,Percent Effect,"30.3 µM, […]",2.243%
COc1cc(Oc2ccc(C(F)(F)F)cn2)ccc1CN1CCCC1,Percent Effect,"30.3 µM, […]",61.15%
COc1cc(Oc2ccc(C#N)cn2)ccc1CN1CCCC1,Percent Effect,"30.3 µM, […]",2.326%
COCC(=O)Nc1ccnn1-c1ccc(Cl)cc1,Percent Effect,"30.3 µM, […]",82.71%
CCOCCC(=O)Nc1ccnn1-c1ccc(Cl)cc1,Percent Effect,"30.3 µM, […]",0.3355%
COCCOCC(=O)Nc1ccnn1-c1ccc(Cl)cc1,Percent Effect,"30.3 µM, […]",23.94%
Cc1n[nH]c(C)c1CCN(C)c1ccc(-c2nc(C3CC3)no2)cn1,Percent Effect,"30.3 µM, […]",22.75%
Cc1nc(CCNC(=O)C(N)c2c(C)n[nH]c2C)sc1C (stereo not given),Percent Effect,"30.3 µM, […]",7.254%
Cc1nc(CNC(=O)NC2CCN(c3cccc(Cl)c3)C2)no1 (stereo not given),Percent Effect,"30.3 µM, […]",40.16%
CC(C)c1n[nH]c(C2CN(Cc3ccno3)CCO2)n1 (stereo not given),Percent Effect,"30.3 µM, […]",53.56%
Cc1nc(CN2CCOC(c3nc(C(C)C)n[nH]3)C2)oc1C (stereo not given),Percent Effect,"30 µM, 30.03 µM",-6.521%
CC(C)c1n[nH]c(C2CN(Cc3ncc[nH]3)CCO2)n1 (stereo not given),Percent Effect,"30.3 µM, […]",-15.06%
Cc1cnn(CCNCc2ccc(S(C)(=O)=O)cc2)c1,Percent Effect,"30.3 µM, […]",-1.29%
CC(C)CCc1n[nH]c(C(=O)O)c1Br,Percent Effect,"30.3 µM, […]",1.329%
O=C(O)C(F)(F)F.O=C(c1ccco1)N1CCO[C@@H]2CN(CC3CC3)CC[C@@H]2C1,Percent Effect,"30.3 µM, […]",52.8%
O=C(O)C(F)(F)F.O=C(c1ccco1)N1CC[C@@H]2CN(C3CCOCC3)CCO[C@@H]2C1,Percent Effect,"30.3 µM, […]",39.91%
O=C(O)C(F)(F)F.O=C(c1ccco1)N1CCO[C@@H]2CN(Cc3nccs3)CC[C@@H]2C1,Percent Effect,"30.3 µM, […]",43.58%
CCS(=O)(=O)N1CC[C@H]2[C@H]1CC(=O)N2Cc1csc(C)n1,Percent Effect,"30.3 µM, […]",11.91%
O=C(C1CCOCC1)N1C[C@H]2CCC[C@@]2(COCc2ccccn2)C1,Percent Effect,"30.3 µM, […]",39.51%
O=C(C1CCC1)N1C[C@@H]2CC[C@H](C1)N(S(=O)(=O)c1ccccc1)C2,Percent Effect,"30.3 µM, […]",-6.923%
O=C1CCC(=O)c2oc3ccc(Br)cc3c2N1,Percent Effect,"30.3 µM, […]",-16.45%
Cc1cc(Nc2cnccn2)cc(C2CCCNC2)n1 (stereo not given),Percent Effect,"30.3 µM, […]",-25.49%
Cc1cc(Nc2cnccn2)cc(C2CCCN2)n1 (stereo not given),Percent Effect,"30.3 µM, […]",50.63%
Cc1nc(Nc2cnccn2)cc(C2CCCN2)n1.Cl (stereo not given),Percent Effect,"30.3 µM, […]",-4.51%
CSC1(CNC(=O)CCc2ccc(Cl)s2)CCOCC1,Percent Effect,"30.3 µM, […]",-1.683%
COCCN1CCC(CNC(=O)c2ccnc(-n3ccnc3)c2)CC1,Percent Effect,"30.3 µM, […]",-33.66%
CCOCC1CN(Cc2ccoc2)Cc2cn(CC3CC3)nc21 (stereo not given),Percent Effect,"30.3 µM, […]",26.22%
CCS(=O)(=O)N1CCCC(c2nccn2Cc2ccccn2)C1 (stereo not given),Percent Effect,"30.3 µM, […]",2.474%
CCS(=O)(=O)N1CCN(C(=O)NC(C)C)CC2(CC(=O)N(C)C2)C1 (stereo not given),Percent Effect,"30.3 µM, […]",15.87%
CCCn1nnc(NCc2ccc(-c3ccc(Br)cc3)o2)n1,Percent Effect,"30.3 µM, […]",-28.31%
CCC(CO)NCc1ccc(-c2ccc(F)c(Cl)c2)o1.Cl (stereo not given),Percent Effect,"30.3 µM, […]",76.93%
CCC(CO)NCc1ccc(-c2ccccc2F)o1 (stereo not given),Percent Effect,"30.3 µM, […]",4.793%
CC(NCc1ccc(-c2ccc(Cl)cc2)o1)c1nnc2n1CCC2 (stereo not given),Percent Effect,"30.3 µM, […]",-2.109%
CCn1nnc(NCc2ccc(-c3ccc(Br)cc3)o2)n1,Percent Effect,"30.3 µM, […]",4.739%
CCC(CO)NCc1ccc(-c2ccccc2)o1.Cl (stereo not given),Percent Effect,"30.3 µM, […]",7.098%
CCC(CO)NCc1ccc(-c2ccc(F)cc2)o1.Cl (stereo not given),Percent Effect,"30.3 µM, […]",4.62%
CCC(CO)NCc1ccc(-c2ccc(Cl)cc2)o1.Cl (stereo not given),Percent Effect,"30.3 µM, […]",78.06%
CCC(CO)NCc1ccc(-c2ccc(Br)cc2)o1.Cl (stereo not given),Percent Effect,"30.3 µM, […]",86.07%
COCCN1CCN(CC(=O)NC2(C#N)CCCC2)CC1,Percent Effect,"30.3 µM, […]",21.7%
Cn1cc(-c2cnc(N3CCOCC3)nc2)cc1C(=O)NCCC#N.O=C(O)C(F)(F)F,Percent Effect,"30.3 µM, […]",12.83%
CN(CC(=O)NC(C)(C)C)Cc1cccc2c1OCCO2,Percent Effect,"30.3 µM, […]",16.54%
CC1CCN(c2ccc(NC(=O)CCn3cccn3)cc2)CC1,Percent Effect,"30.3 µM, […]",16.17%
Cc1cc(C(=O)N2C[C@@H]3[C@@H](C2)OCC(=O)N3CC2CC2)no1,Percent Effect,"30 µM, 30.03 µM",18.33%
Cc1nn(C)cc1-c1cncn1CCN(C)C1CCCC1.Cl,Percent Effect,"30.3 µM, […]",52.65%
CCCn1nc(C)c(-c2cncn2CCN(C)C2CCCC2)c1C.Cl,Percent Effect,"30.3 µM, […]",42.92%
CCn1nc(C)c(-c2cncn2CCN(C)C2CCCC2)c1C.Cl,Percent Effect,"30.3 µM, […]",32.48%
CC(C)C1CN(c2nccc(N)n2)CCC(=O)N1Cc1ccc(F)cc1 (stereo not given),Percent Effect,"30.3 µM, […]",-20.97%
COc1cccc2c1OCC(CNC(=O)Cn1ccnc1C)C2 (stereo not given),Percent Effect,"30.3 µM, […]",4.9%
OC(CNCCn1cccn1)COc1ccc(F)cc1 (stereo not given),Percent Effect,"30.3 µM, […]",20.47%
OC(CNCCn1cccn1)COc1ccc(Br)cc1 (stereo not given),Percent Effect,"30.3 µM, […]",25.57%
OC(CNCCn1cccn1)COc1ccc2ccccc2c1 (stereo not given),Percent Effect,"30.3 µM, […]",56.8%
Cc1nnc2n1CCN(C(=O)C(OC1CCCC1)c1ccccc1)C2 (stereo not given),Percent Effect,"30.3 µM, […]",5.78%
O=C(Nc1ccc(S(=O)(=O)Nc2c(F)cccc2F)cc1)N1CCCC1,Percent Effect,"30.3 µM, […]",12.59%
CC(=O)NCC(=O)N1CCOC2(CCCN(c3cccnc3)C2)C1.O=C(O)C(F)(F)F (stereo not given),Percent Effect,"30 µM, 30.03 µM",4.273%
CC(=O)N1CCCCC1c1ncnn1-c1ccc2nc(C)sc2c1 (stereo not given),Percent Effect,"30.3 µM, […]",29.12%
Cc1nc2ccc(-n3ncnc3[C@@H]3CCCN3S(C)(=O)=O)cc2s1,Percent Effect,"30.3 µM, […]",99.47%
CS(=O)(=O)N1CCC[C@H]1c1ncnn1-c1ccc2c(c1)OCO2,Percent Effect,"30.3 µM, […]",-61.62%
COc1ccc(OCCc2nnc(NC(C)=O)s2)cc1,Percent Effect,"30.3 µM, […]",-16.84%
O=C(NC1CCS(=O)(=O)C1)c1ccc(SCc2cscn2)cc1 (stereo not given),Percent Effect,"30.3 µM, […]",10.79%
